# Read-outs that look alike come from different tables or passages of the source.
# Experiments:
# Design in all cases: species or system human, MV4-11 + K-562 + COLO205 + SK-N-BE2 + OVCAR-8
# [1] = tested on: DYNC1LI1; details: read-out: apparent Kd, compound concentrations: 100 nM and 1000 nM (sheet 'Samples'), n = 1
# [2] = tested on: CAMKK2; details: read-out: apparent Kd, compound concentrations: 100 nM and 1000 nM (sheet 'Samples'), n = 1
# [3] = tested on: PRKCD; details: read-out: apparent Kd, compound concentrations: 100 nM and 1000 nM (sheet 'Samples'), n = 1
# [4] = tested on: MAPK7; details: read-out: apparent Kd, compound concentrations: 100 nM and 1000 nM (sheet 'Samples'), n = 1
# [5] = tested on: MARK2; details: read-out: apparent Kd, compound concentrations: 100 nM and 1000 nM (sheet 'Samples'), n = 1
# [6] = tested on: MARK3; details: read-out: apparent Kd, compound concentrations: 100 nM and 1000 nM (sheet 'Samples'), n = 1
# [7] = tested on: IRAK4; details: read-out: apparent Kd, compound concentrations: 100 nM and 1000 nM (sheet 'Samples'), n = 1
# [8] = tested on: BMPR2; details: read-out: apparent Kd, compound concentrations: 100 nM and 1000 nM (sheet 'Samples'), n = 1
# [9] = tested on: NME2;NME2P1; details: read-out: apparent Kd, n = 1
# [10] = tested on: PIM1; details: read-out: apparent Kd, compound concentrations: 100 nM and 1000 nM (sheet 'Samples'), n = 1
# [11] = tested on: RAB5C; details: read-out: apparent Kd; compound concentrations:100 nM and 1000 nM (sheet 'Samples'); n = 1
# [12] = tested on: SPR; details: read-out: apparent Kd, compound concentrations: 100 nM and 1000 nM (sheet 'Samples'), n = 1
# [13] = tested on: MAP3K4; details: read-out: apparent Kd, n = 1
# [14] = tested on: ADK; details: read-out: apparent Kd, n = 1
# [15] = tested on: PRKD1; details: read-out: apparent Kd, n = 1
# [16] = tested on: CDK9; details: read-out: apparent Kd; compound concentrations:100 nM and 1000 nM (sheet 'Samples'); n = 1
# [17] = tested on: PLK1; details: read-out: apparent Kd, n = 1
# [18] = tested on: ACLY; details: read-out: apparent Kd, compound concentrations: 100 nM and 1000 nM (sheet 'Samples'), n = 1
# [19] = tested on: CAMK2B; details: read-out: apparent Kd, n = 1
# [20] = tested on: TTK; details: read-out: apparent Kd, compound concentrations: 100 nM and 1000 nM (sheet 'Samples'), n = 1
# [21] = compound concentrations:100 nM and 1000 nM (sheet 'Samples')
compound,measurement,setting,value
COc1cc(Nc2nccc(N3CCC(NC(=O)C4COc5ccccc5O4)C3)n2)cc(OC)c1OC (stereo not drawn) [GSK1379761A],potency estimated from few doses,[1]; CATDS: 0.20239822738500499,2020 nM
COc1cccc(-n2ncc3c(N/N=C/c4ccc(C(=O)NCCN(C)C)cc4)ncnc32)c1.Cl [GW784307A],potency estimated from few doses,[2]; CATDS: 2.5303732707076199E-2,2120 nM
Cn1cc(C2=C(c3cn(CCCO)c4ccccc34)C(=O)NC2=O)c2ccccc21 [RO0317377-000],potency estimated from few doses,[3]; CATDS: 9.7795114941797295E-2,2020 nM
CN1C(=O)c2ccccc2N(C)c2nc(Nc3cnn(C4CCNCC4)c3)ncc21 [XMD-17-51],potency estimated from few doses,[4]; CATDS: 3.6148838376291702E-2,101 nM
same,potency estimated from few doses,[5]; CATDS: 1.3481113896194E-2,2050 nM
same,potency estimated from few doses,[6]; CATDS: 1.4488422936038499E-2,1430 nM
Cl.O=C1N=C(NCc2ccccn2)S/C1=C\c1ccc2ncccc2c1 [RO4874953-001],potency estimated from few doses,[7]; CATDS: 7.1454413714057002E-2,1930 nM
COc1cc(Nc2ccnc3cc(-c4ccncc4)ccc23)cc(OC)c1OC.Cl [GW494610A],potency estimated from few doses,[8]; CATDS: 2.09550401545208E-2,2200 nM
Nc1nc(-c2ccc3c(N)n[nH]c3c2)cc(N2CCCCC2)n1 [GSK2228768A],potency estimated from few doses,[9]; [21],1380 nM
O=C1N=C(NCc2cccs2)SC1Cc1ccc2ncccc2c1 (stereo not drawn) [RO4629078-000],potency estimated from few doses,[2]; CATDS: 1.0556199661625101E-2,586 nM
same,potency estimated from few doses,[5]; CATDS: 7.7790140637755802E-3,1430 nM
same,potency estimated from few doses,[6]; CATDS: 8.2190831573709308E-3,1180 nM
same,potency estimated from few doses,[3]; CATDS: 8.2287657459755997E-3,1170 nM
Cl.Cl.Cl.c1ccc(Oc2ccc(Nc3ccnc4cc(-c5ccc(CN6CCNCC6)o5)ccc34)cc2)nc1.c1ccc(Oc2ccc(Nc3ccnc4cc(-c5ccc(CN6CCNCC6)o5)ccc34)cc2)nc1 [GW567142A],potency estimated from few doses,[4]; CATDS: 1.6423654132294602E-2,2370 nM
COc1ccc(Nc2nccc(N3CCC(NC(=O)Nc4ccc5c(c4)OCO5)C3)n2)cc1 (stereo not drawn) [GSK1379745A],potency estimated from few doses,[10]; CATDS: 4.3475641275587597E-2,1260 nM
CCn1cc(-c2ccnc3[nH]c(-c4cccc(CN(C)C)c4)cc23)c(-c2ccc(NC(=O)N(C)C)cc2)n1 [GSK1070916],potency estimated from few doses,[11],1430 nM
Cc1ccc(O)cc1Nc1ccnc2cc(-c3ccccn3)ccc12.Cl [GW440139A],potency estimated from few doses,[12]; CATDS: 2.8512814896169001E-2,683 nM
CCN(CC)CCOc1ccc(Nc2ncc3cc(-c4c(Cl)cccc4Cl)c(=O)n(C)c3n2)cc1 [SB-601273],potency estimated from few doses,[13]; [21],640 nM
N#Cc1cnc2cc(-c3cnc(CNCCN4CCOCC4)s3)ccc2c1Nc1ccc(Oc2ccccc2)cc1 [GW664114X],potency estimated from few doses,"[13]; compound concentrations: 100 nM and 1000 nM (sheet 'Samples'), CATDS: 5.1499823560292202E-2",914 nM
CN1CCN(Cc2ccc(NC(=O)Nc3ccc(N(C)c4ccnc(Nc5ccc(CS(C)(=O)=O)cc5)n4)cc3)cc2)CC1.Cl [GW827654A],potency estimated from few doses,"[13]; compound concentrations: 100 nM and 1000 nM (sheet 'Samples'), CATDS: 3.4818891633212903E-2",1770 nM
O=S(=O)(CCOCc1ccc(-c2ccc3ncnc(Nc4ccc(OCc5cccc(F)c5)c(Cl)c4)c3c2)o1)c1ccccc1 [GW615311X],potency estimated from few doses,[10]; CATDS: 3.06146278904708E-2,1120 nM
COc1cc2ncn(-c3cc(OCc4cccs4)c(C(N)=O)s3)c2cc1OC [GSK312948A],potency estimated from few doses,[14]; [21],863 nM
same,potency estimated from few doses,[11],1450 nM
CNC(=O)c1ccccc1Nc1nc(Nc2cccc(CS(C)(=O)=O)c2)ncc1C.O=CO [GSK1520489A],potency estimated from few doses,[8]; CATDS: 1.16298732818768E-2,672 nM
same,potency estimated from few doses,[7]; CATDS: 9.4049632429945695E-3,1870 nM
same,potency estimated from few doses,[12]; CATDS: 1.1311991214782401E-2,749 nM
CC(C)c1nc(-c2ccc(F)c(NS(=O)(=O)c3c(F)cccc3F)c2)c(-c2ccnc(Nc3ccc(N4CCOCC4)nc3)n2)s1 [GSK1804250A],potency estimated from few doses,[15]; [21],1140 nM
N#Cc1cccc(Nc2nccc(-c3cnn4ncccc34)n2)c1 [GW778894X],potency estimated from few doses,[16],3.72 nM
CC(=O)c1c(-c2ccncc2)[nH]c(-c2ccncc2)c1C [GW493036X],potency estimated from few doses,[14]; [21],1760 nM
same,potency estimated from few doses,[16],154 nM
same,potency estimated from few doses,[11],1600 nM
COc1cc2ncn(-c3cc(OCc4ccncc4)c(C(N)=O)s3)c2cc1OC [GSK336313A],potency estimated from few doses,[17]; [21],686 nM
CC(=O)N1CCN(c2ccc(Nc3nccc(-c4sc(C(C)C)nc4-c4cccc(NS(=O)(=O)c5cccc(Cl)c5)c4)n3)cn2)CC1 [GSK1660437A],potency estimated from few doses,[18]; CATDS: 3.7699367281675798E-2,1770 nM
Cn1cc(C2=C(c3cccc([N+](=O)[O-])c3)C(=O)NC2=O)c2ccccc21 [RO0317474-000],potency estimated from few doses,"[19]; compound concentrations: 100 nM and 1000 nM (sheet 'Samples'), CATDS: 0.20512519327704001",717 nM
COc1cc2ncn(-c3cc(OCc4sccc4Cl)c(C(N)=O)s3)c2cc1OC [GSK448459A],potency estimated from few doses,[17]; [21],81.2 nM
COc1cc(F)c(F)c(F)c1C(=O)c1cnc(NC2CCN(S(C)(=O)=O)CC2)nc1N [RO4600703-000],potency estimated from few doses,[16],349 nM
Cc1[nH]nc2c1N=C(c1ccccc1Cl)c1cc([N+](=O)[O-])ccc1N2 [RO0274406-000],potency estimated from few doses,"[9]; compound concentrations: 100 nM and 1000 nM (sheet 'Samples'), CATDS: 6.5363052061215496E-2",1680 nM
COc1ccc(C2=C(c3cn(C)c4ccccc34)C(=O)NC2=O)cc1OC [RO3206363-000],potency estimated from few doses,"[15]; compound concentrations: 100 nM and 1000 nM (sheet 'Samples'), CATDS: 5.5883212244700199E-2",347 nM
Fc1cccc(COc2ccc(Nc3ncncc3C#Cc3ccccc3)cc2Cl)c1 [GW651576X],potency estimated from few doses,[1]; CATDS: 4.5527640720115801E-2,2220 nM
same,potency estimated from few doses,[20]; CATDS: 4.4346947520248398E-2,2370 nM
NC(=O)c1sc(-n2cnc3ccc(C(F)(F)F)cc32)cc1OCc1ccccc1Br [GW853606X],potency estimated from few doses,"[17]; compound concentrations: 100 nM and 1000 nM (sheet 'Samples'), CATDS: 0.32728933930944998",1020 nM
COc1cccc(C2=C(c3cn(C)c4c(C)cccc34)C(=O)NC2=O)c1 [RO3301012-000],potency estimated from few doses,"[19]; compound concentrations: 100 nM and 1000 nM (sheet 'Samples'), CATDS: 0.15582522082394101",642 nM
O=C1NC(=O)C(c2cccc(Cl)c2)=C1Nc1ccc(O)c(Cl)c1 [SB-409514],potency estimated from few doses,[18]; CATDS: 0.38429140901440101,1000 nM
COc1ccc(-c2nn3ncccc3c2-c2ccnc(Nc3ccc4c(c3)OCCO4)n2)cc1 [GW827106X],potency estimated from few doses,[20]; CATDS: 4.8165403785390797E-2,1630 nM
COc1cc(N2CCN(C(C)C)CC2)ccc1Nc1nc(Nc2cccc(F)c2C(=O)O)c2cc[nH]c2n1 [GSK1819799A],potency estimated from few doses,[18]; CATDS: 4.2702759645578299E-2,2000 nM
same,potency estimated from few doses,[10]; CATDS: 4.9008652633002601E-2,1330 nM
same,potency estimated from few doses,[12]; CATDS: 4.2652137830011101E-2,2000 nM
same,potency estimated from few doses,[20]; CATDS: 6.5910432506735395E-2,662 nM
Cc1ccc(NC(=O)Nc2ccccc2)cc1-c1ccc(C(=O)Nc2ccncc2)cc1 [GSK1398471A],potency estimated from few doses,"[15]; compound concentrations: 100 nM and 1000 nM (sheet 'Samples'), CATDS: 0.105821439316495",1680 nM
COc1ccc(Nc2nccc(N3CCC(NC(=O)Nc4cccc(OC)c4)C3)n2)cc1 (stereo not drawn) [GSK1379742A],potency estimated from few doses,"[14]; compound concentrations: 100 nM and 1000 nM (sheet 'Samples'), CATDS: 0.15674492121070999",1070 nM
Cl.Oc1ccc2ncnc(Nc3ccc(OCc4ccccc4)cc3)c2c1 [GI262866A],potency estimated from few doses,[19]; [21],391 nM
